Measurements as given in PubChem BioAssay AID2562 (National Center for Advancing Translational Sciences (NCATS), 2010).
Records with an inconclusive call do not appear. Calls of active or inactive are those of the source. The call rests on the fitted dose curve; in most records, active means well fitted curve in the direction sought with a large enough effect; inconclusive means small, poorly fitted or top-dose-only effect, or effect the other way, or another doubt; inactive means no such curve, though single readings can be large or run the other way.

molecular target: Pyruvate kinase PKLR (Homo sapiens) (UniProt P30613); assay: Secondary LDH Assay for Activators of Human Reticulocyte Pyruvate Kinase: for Probe SAR; details: purified hPK-R, LDH-coupled NADH fluorescence kinetic; series mostly up to 58.4 µM; activity change, positive = activation: at the top concentration
Text: NIH Chemical Genomics Center [NCGC] Wael M. Rabeh, Lyudmila Nedyalkova and Hee-Wan Park [Structural Genomics Consortium, 100 College St. Toronto, Ontario, Canada] NCGC Assay Overview: Human pyruvate kinase reticulocyte (hPK-R) enzyme was supplied as a highly purified (>95% pure) preparation from Structural Genomics Consortium in Toronto (Ontario, Canada) and a secondary assay was used to evaluate compounds. This assay couples the formation of pyruvate from hPK-R using lactate dehydrogenase (LDH) and NADH. The depletion of NADH is followed in a fluorescent-based kinetic assay that follows the formation of pyruvate to lactate, as catalyzed LDH. Pyruvate kinase substrates, PEP and ADP, were present in the assay at 0.1 mM and 4 mM respectively. In this kinetic assay initial rates were determined by following the fluorescence of NADH depletion.
NCGC Assay Protocol Summary: Three uL of substrate mix (final concentration, 50 mM Tris-Cl pH 8.0, 200 mM KCl, 15 mM MgCl2, 0.1 mM PEP, 4.0 mM ADP, and 0.2 mM NADH) was dispensed into black-solid 1536 well plates. 23 nL of compounds were delivered by a pin tool and 1 uL of enzyme mix (final concentrations, 10 nM hPK-R and 1 uM of LDH) was added. Plates were immediately placed in ViewLux (Perkin Elmer) and NADH fluorescence was determined at 30 second exposure intervals for between 3 and 6 minutes. Data were normalized to the uninhibited and EC100 activation using known activators such as fructose-bis-phosphate.

Chain of Pyruvate kinase PKLR (Homo sapiens) (P30613 whole entry, looked up): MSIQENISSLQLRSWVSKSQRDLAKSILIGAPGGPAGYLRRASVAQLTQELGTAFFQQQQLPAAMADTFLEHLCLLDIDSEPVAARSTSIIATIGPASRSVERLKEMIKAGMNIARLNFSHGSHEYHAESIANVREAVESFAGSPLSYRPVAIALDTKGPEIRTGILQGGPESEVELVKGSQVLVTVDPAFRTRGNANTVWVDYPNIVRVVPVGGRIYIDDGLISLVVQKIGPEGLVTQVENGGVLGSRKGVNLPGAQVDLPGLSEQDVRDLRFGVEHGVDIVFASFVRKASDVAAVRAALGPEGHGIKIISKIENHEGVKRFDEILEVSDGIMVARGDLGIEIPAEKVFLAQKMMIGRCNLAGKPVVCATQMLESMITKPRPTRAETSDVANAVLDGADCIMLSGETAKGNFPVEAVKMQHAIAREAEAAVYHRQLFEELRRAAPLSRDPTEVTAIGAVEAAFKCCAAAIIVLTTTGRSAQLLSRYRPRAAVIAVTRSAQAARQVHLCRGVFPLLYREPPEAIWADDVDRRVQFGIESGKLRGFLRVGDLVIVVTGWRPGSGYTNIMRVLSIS

Row | Compound | activity change, positive = activation
1 | Cc1nc(-c2ccc(S(=O)(=O)Nc3ccc(C)c(C)c3)s2)cs1 | 20.7% (inactive)
2 | CNc1cccc(S(=O)(=O)N2CCN(S(=O)(=O)c3ccc4c(c3)OCCO4)CC2)c1 | 0.495% (inactive)
3 | O=C1c2ccccc2C(=O)N1c1cc(=O)c2ccccc2[nH]1 | 6.46% (inactive)
4 | Cc1ccc(NS(=O)(=O)c2cc3c(cc2N(C)C)CCC(=O)N3)cc1C | 6.64% (inactive)
5 | COc1ccc(N2C(=O)c3ccccc3C2=O)cc1 | 15.9% (inactive)
6 | O=C1CCc2cc(S(=O)(=O)Nc3ccc4ccccc4c3)ccc2N1 | 14.7% (inactive)
7 | COc1ccccc1N1C(=O)c2ccccc2C1=O | 8.45% (inactive)
8 | O=C1CCc2cc(S(=O)(=O)Nc3ccccc3-c3ccccc3)ccc2N1 | 1.21% (inactive)
9 | CC(=O)Nc1cccc(S(=O)(=O)Nc2ccc(C)c(C)c2)c1 | 2.66% (inactive)
10 | Cc1ccc(NS(=O)(=O)c2ccc(Cl)cc2)cc1C | 8.84% (inactive)
11 | O=C1c2ccccc2C(=O)N1c1cncc2ccccc12 | 0.998% (inactive)
12 | O=C1c2ccccc2C(=O)N1c1cccc2cnccc12 | -1.61% (inactive)
13 | Cc1cc2c(s1)c1cnn(Cc3ccccc3F)c(=O)c1n2C | 10.6% (inactive)
14 | Fc1ccccc1-c1ccc(-c2nc3ccc(Cl)cn3c2Nc2ccc(Cl)cc2)o1 | 26.3% (inactive)
15 | Cc1ccc(NC(=O)c2ccc3c(c2)CCC(=O)N3)cc1C | -10.1% (inactive)
16 | COc1cccc(NS(=O)(=O)c2ccc3c(c2)CCC(=O)N3)c1 | -0.178% (inactive)
17 | Cc1cccc(NS(=O)(=O)c2ccc3c(c2)CCC(=O)N3)c1 | 3.22% (inactive)
18 | Cc1ccc(NS(=O)(=O)c2ccc3c(c2)CC(=O)N3C)cc1C | 3.66% (inactive)
19 | O=C1c2ccccc2C(=O)N1c1ccc2ccccc2n1 | -3.58% (inactive)
20 | O=C1c2ccccc2C(=O)N1c1cnc2ccccc2c1 | 1.73% (inactive)

Row | Compound | activity change, positive = activation
21 | O=C1CCc2cc(S(=O)(=O)Nc3ccccc3Cl)ccc2N1 | 3.72% (inactive)
22 | O=S1(=O)N=C(Oc2ccccc2)c2ccccc21 | 7.61% [at 82.8 µM] (inactive)
23 | COc1cccc(N2C(=O)c3ccccc3C2=O)n1 | 8.18% (inactive)
24 | COc1ccccc1NS(=O)(=O)c1ccc2c(c1)CCC(=O)N2 | 3.07% (inactive)
25 | COc1cccc(N2C(=O)c3ccccc3C2=O)c1 | 10.9% (inactive)
26 | Cc1ccc2nc(-c3ccc(C)o3)c(Nc3ccc4c(c3)OCO4)n2c1 | 2.48% (inactive)
27 | O=C1CCc2cc(S(=O)(=O)Nc3cccnc3)ccc2N1 | -0.0937% (inactive)
28 | Cc1ccc(NS(=O)(=O)c2cc3c(cc2Cl)NC(=O)CO3)cc1C | 16.5% (inactive)
29 | Cc1ccc(NS(=O)(=O)c2ccc3c(c2)CCCC(=O)N3)cc1C | 8.4% (inactive)
30 | Cc1ccc(NS(=O)(=O)c2cc3c(cc2-c2ccccc2)NC(=O)CO3)cc1C | -2.67% (inactive)
31 | Cc1ccc(NS(=O)(=O)c2cc3c(cc2C)OCC(=O)N3)cc1C | 9.35% (inactive)
32 | O=C1c2ccccc2C(=O)N1c1ccc(O)cc1 | 10.6% (inactive)
33 | COc1ccc(NS(=O)(=O)c2ccc3c(c2)CCC(=O)N3)cc1 | 3.97% (inactive)
34 | Cc1ccc(NS(=O)(=O)c2ccc3c(c2)n(C)c(=O)n3C)cc1C | 1.98% (inactive)
35 | CN(C)c1cccc(S(=O)(=O)N2CCN(S(=O)(=O)c3ccc4c(c3)OCCO4)CC2)c1 | -2.84% (inactive)
36 | O=C1CCc2cc(S(=O)(=O)Nc3ccc(-c4ccccc4)cc3)ccc2N1 | -1.35% (inactive)
37 | O=C1c2ccccc2C(=O)N1c1cccnc1 | 14% (inactive)
38 | Cc1cc(N2C(=O)c3ccccc3C2=O)n[nH]1 | 7.37% (inactive)
39 | O=C1CCc2cc(S(=O)(=O)NCc3ccccc3)ccc2N1 | 1.98% (inactive)
40 | O=C1c2ccccc2C(=O)N1c1cccc2ccncc12 | -0.363% (inactive)
